Reference: the supplement of paper PMC6555819

Key:
Assay in all cases: PBM binding z-score (relative to random genomic background probes); higher = stronger binding; sequences stand for … in GC…GCGATTGACAGCGTAGAATGAAGG
[1] = tested on: FXR:RXRa (NR concentration 270 nM, RXRa partner concentration 90 nM)
Outline: (§1)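 Custom Agilent 4×180K protein-binding microarrays carried double-stranded probes. Their 34-nt variable regions held direct-repeat seeds, single-nucleotide variants, half-site ablations and random human genomic background sequences. Arrays were incubated 1 h with ligand-free nuclear receptor dimers in PBS pH 7.4, 2% milk, 0.02% Triton X-100, 1 mM DTT, 0.2 mg/mL BSA and 0.4 mg/ml salmon testes DNA. Antibodies against each partner (one per run) detected binding, and scanned fluorescence was regression-normalized. Binding z-scores use random background probes as reference.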

[2] = tested on: LXRa:RXRa (NR concentration 270 nM, RXRa partner concentration 90 nM)
Outline: as §1

[3] = tested on: LXRa homodimer (NR concentration 270 nM)
Outline: as §1

[4] = tested on: LXRb:RXRa (NR concentration 270 nM, RXRa partner concentration 90 nM)
Outline: as §1

[5] = tested on: LXRb homodimer (NR concentration 270 nM)
Outline: as §1

[6] = tested on: PPARa:RXRa (NR concentration 270 nM, RXRa partner concentration 90 nM)
Outline: as §1

[7] = tested on: PPARg:RXRa (NR concentration 180 nM, RXRa partner concentration 90 nM)
Outline: as §1

[8] = tested on: PPARg:RXRa 270nM:90nM, anti-RXR (NR concentration 270 nM, RXRa partner concentration 90 nM)
Outline: as §1

[9] = tested on: PPARg:RXRa 30nM:10nM, anti-RXR (NR concentration 30 nM, RXRa partner concentration 10 nM)
Outline: as §1

[10] = tested on: PPARg:RXRa 90nM:30nM, anti-RXR (NR concentration 90 nM, RXRa partner concentration 30 nM)
Outline: as §1

[11] = tested on: PPARg:RXRa DBDmut IVT, anti-RXR (DBD mutation: RXRa K156A/R161A, NR concentration 270 nM, RXRa partner concentration 90 nM)
Outline: as §1

[12] = tested on: PPARg:RXRa IVT, anti-PPARg (NR concentration 270 nM, RXRa partner concentration 90 nM)
Outline: as §1

[13] = tested on: PPARg DBDmut:RXRa IVT, anti-PPARg (DBD mutation: PPARg1 K132A/R137A, NR concentration 270 nM, RXRa partner concentration 90 nM)
Outline: as §1

[14] = tested on: PPARg DBDmut IVT, anti-PPARg (DBD mutation: PPARg1 K132A/R137A, NR concentration 270 nM)
Outline: as §1

[15] = tested on: PPARg homodimer (NR concentration 180 nM)
Outline: as §1

[16] = tested on: PXR:RXRa (NR concentration 270 nM, RXRa partner concentration 90 nM)
Outline: as §1

[17] = tested on: PXR homodimer (NR concentration 270 nM)
Outline: as §1

[18] = tested on: RARa:RXR (NR concentration 270 nM, RXRa partner concentration 90 nM)
Outline: as §1

[19] = tested on: RARa homodimer (NR concentration 270 nM)
Outline: as §1

[20] = tested on: RARb:RXRa (NR concentration 270 nM, RXRa partner concentration 90 nM)
Outline: as §1

Sequence | PBM binding z-score [1] | PBM binding z-score [2] | PBM binding z-score [3] | PBM binding z-score [4] | PBM binding z-score [5] | PBM binding z-score [6] | PBM binding z-score [7] | PBM binding z-score [8] | PBM binding z-score [9] | PBM binding z-score [10] | PBM binding z-score [11] | PBM binding z-score [12] | PBM binding z-score [13] | PBM binding z-score [14] | PBM binding z-score [15] | PBM binding z-score [16] | PBM binding z-score [17] | PBM binding z-score [18] | PBM binding z-score [19] | PBM binding z-score [20]
ACTATTAGTTAAGACGAGGGCAACCGATAGGTTG | 0.44 | 0.122 | 0.165 | 0.211 | 0.232 | 0.271 | 0.646 | -0.109 | -0.17 | -0.186 | -0.356 | 0.422 | 0.81 | 0.924 | 0.44 | 0.642 | 0.645 | 0.641 | 1.02 | 0.967
ACTAGCATGCCAAGTTTGGGTCACTCAAACAAAG | 0.0536 | 0.057 | -0.432 | 0.606 | -0.573 | 1.23 | 0.0927 | 0.138 | -0.204 | -0.214 | -0.0858 | 0.673 | -0.779 | -0.563 | 0.0985 | 0.71 | -0.444 | 1.14 | -0.448 | 1.28
CCTAGCAGGCCAATCTGGGTCACTAAAGGCTTGA | 0.156 | 0.884 | -0.513 | 0.511 | -0.766 | 2.87 | 1.97 | 1.83 | -0.068 | 0.891 | 4 | 4.94 | -0.0852 | -0.774 | 0.49 | 0.325 | -0.597 | 1.13 | -0.281 | 1.23
TAGCCTAGGTCATGGGCCCGTATACCACGCGAAC | 4.69 | 3.5 | 0.466 | 2.77 | -0.0336 | 4 | 3.44 | 3.32 | 0.723 | 2.09 | 1.21 | 3.21 | -0.0541 | -0.484 | 1.07 | 1.92 | -0.637 | 2.86 | 0.106 | 3.81
CAAACTAGGTCACCGGAAGGACAAAGTCCGCATG | 4.67 | 3.57 | 0.547 | 2.71 | 0.36 | 5.63 | 9.49 | 7.51 | 6.09 | 7.18 | 8.34 | 9.2 | 4.33 | 1.54 | 2.4 | 2.89 | 0.127 | 4.17 | 0.734 | 4.69
GCTATTAGTTGGAAGGGCAACCGAATGATTCTCG | -0.211 | -0.165 | 0.178 | -0.0403 | -0.253 | 0.0818 | 0.375 | 0.723 | -0.127 | 0.108 | -0.166 | -0.0839 | -0.592 | -0.456 | 0.324 | -0.247 | -0.0418 | -0.059 | 0.846 | 1.06
TCTTGTAGATCATCAGGTTAAGAAAGCTGGCCAA | 0.48 | 0.703 | 0.27 | 0.642 | -0.0532 | 0.993 | -0.352 | 1.6 | 2.71 | 1.98 | 2.18 | 1.18 | 1.16 | 0.736 | 0.119 | 0.47 | -0.117 | 0.63 | 0.422 | 0.398
TAGCCTAGGTCAGATCGGACCAGTATACGCTATA | 1.36 | 1.26 | -0.219 | 1.03 | -0.138 | 1.99 | 0.959 | 0.981 | -0.106 | 0.213 | 0.812 | 1.36 | 0.21 | 0.399 | 0.0652 | 0.377 | -0.37 | 1.48 | -0.814 | 2.85
TCCATTAGTTGATTAGGGCAACCGAAACAGCGGA | 0.464 | 0.43 | 0.384 | 0.197 | 0.366 | 0.857 | 0.199 | 2.15 | 3.94 | 2.76 | 2.08 | 1.28 | 0.323 | 0.941 | 0.749 | 0.562 | 0.0879 | 0.689 | 0.398 | 1
CCTGCTAGGTCATGGTCAGCTACTCTACAGTATG | 3.3 | 2.34 | 0.256 | 1.42 | -0.441 | 3.16 | 2.56 | 2.72 | 0.637 | 1.67 | 4.23 | 3.88 | 0.29 | 0.349 | 1.41 | 0.866 | -0.32 | 2.09 | -0.0662 | 4.04
CCGACTGGGGCAGAAAGGTTACCATACCATCCGG | 0.35 | 0.432 | -0.092 | 0.947 | -1.04 | 2.03 | 1.69 | 2.6 | 0.687 | 2.03 | 1.62 | 2.01 | -0.897 | -0.652 | 1.04 | 0.796 | -0.416 | 1.49 | -0.549 | 1.74
CCTTACGGGTCACGAGGTTATAGGACGACGAGCG | 6.8 | 4.66 | 0.193 | 3.75 | -0.117 | 5.93 | 7.51 | 6.72 | 3.51 | 5.65 | 4.3 | 5.38 | 1.39 | 0.939 | 1.95 | 4.53 | 0.176 | 5.99 | 1.17 | 4.56
TAGCCTAGGACATTGGGCCAGTATAGTACGCATC | -0.399 | -0.701 | -0.544 | -0.775 | -0.541 | -0.477 | 0.608 | -0.283 | -0.241 | -0.224 | -0.0779 | 0.309 | -0.136 | -0.693 | -0.568 | -0.674 | -0.291 | -0.557 | -0.0644 | -0.123
CAAACTAGGTCAAAGGACAAAGTCGAGCCAACCA | 4.29 | 3.41 | 0.833 | 2.68 | 0.636 | 5.81 | 10.2 | 8.77 | 8.72 | 9.77 | 8.09 | 8.38 | 2.59 | 0.234 | 1.32 | 1.72 | 0.313 | 3.01 | 0.239 | 4.03
GGAACGAGGGCAAAGTTGATAGCATCTGTCGACG | 1.45 | 0.921 | -0.231 | 1.07 | -0.272 | 4.11 | 6.65 | 7.24 | 5.84 | 7.47 | 3.97 | 4.32 | 0.506 | -0.103 | -0.0124 | 1.14 | -0.0271 | 1.56 | -0.075 | 2.37
GTTTACGGGTCAAAGGTTATAGCATGAATAGAAT | 6.92 | 5.94 | 0.633 | 6 | 0.401 | 6.92 | 11.3 | 9.13 | 9.06 | 10.1 | 4.49 | 6.3 | 1.34 | 0.914 | 2.36 | 6.4 | 0.568 | 8.19 | 0.857 | 4.66
TCTAGTTGGTCAAACGTCACACACTCGAAATGCG | 0.778 | 0.664 | 0.422 | 0.693 | 0.281 | 2.06 | 3.61 | 4.92 | 4.37 | 5.13 | 3.29 | 2.32 | 0.65 | 1.11 | 1.05 | 0.699 | 0.241 | 0.948 | 0.646 | 1.2
TCTTGTAGATCAATAGAGGATAAGAAAGTGCGCT | 0.574 | 0.33 | -0.0873 | -0.13 | -0.142 | 0.415 | 0.389 | 1.46 | 2.75 | 2.25 | 1.63 | 0.366 | 0.6 | 1.05 | 0.615 | 0.475 | 0.185 | 0.654 | 0.232 | 0.029
CCTAGCAGGCCAGGGTCACTCACGCATTTCGCTT | 2.04 | 1.57 | -0.247 | 1.73 | -0.927 | 2.94 | 0.599 | 1.29 | -0.606 | 0.36 | 0.345 | 0.942 | -0.473 | -1.26 | 1.45 | 2.31 | -0.101 | 3.17 | 0.177 | 2.41
